Laboratory results reported in ChEMBL document CHEMBL4513216, “Probing the Open Global Health Chemical Diversity Library for Multistage-Active Starting Points for Next-Generation Antimalarials” (ACS Infect Dis, 2020).
Hit rate of the full screen: of about 69,000 compounds, about 8,600 (12%) showed an effect of 50% or more. What follows is part of a selection rich in strong results, with near analogues and random picks from the rest.

The compounds below were run on Plasmodium berghei (assay: Screen against P. berghei liver stage (PbLuc), transformed with Luciferase, at 10uM). Conditions: tested at 10 uM.
Assay type: functional, HepG2
`CC(CS(C)(=O)=O)N(C(=O)CCc1ccc(Cl)s1)C1CC1` (stereo unspecified) showed an INHIBITION of 31.5%. Work on `COc1cccc(OCC(=O)N(C)c2cccnc2)c1` yielded an INHIBITION of 53.7%. `O=C(c1ccncc1)N1CCc2c(COCC3CC3)cncc2C1` showed an INHIBITION of -1.55%. For `CN1CCN(CCCNC(=O)C2CCCCC2)CC1`, the INHIBITION was -24%. `COc1ccc(C(=O)N(C)Cc2nnc3ccccn23)c(OC)c1OC` showed an INHIBITION of -8.11%. With `Nc1nccc(C2CCCCN2Cc2cccc(F)c2)n1` (stereo unspecified) the INHIBITION was 52%. `O=C(NCC1(Sc2ccccc2)CC1)c1c[nH]nn1` gave an INHIBITION of 20.8%. Compound `COc1ccc(CCNc2cc(-c3nc(C)no3)ccn2)cc1OC` has an INHIBITION of 10.8%. Compound `CC(C)c1nnc(C2CCN(CC(=O)Nc3cccnc3)CC2)o1` has an INHIBITION of -39.2%. `Cc1cc(C[C@@H]2COC[C@H]2NCc2ccc(C(F)(F)F)cc2)on1` gave an INHIBITION of 31.6%. `CCN1CC2(CC1=O)CN(Cc1cccs1)CCN(C(=O)C(C)C)C2` (stereo unspecified) showed an INHIBITION of -9.76%. For `CNC(=O)[C@@H]1[C@H]2CNCCN2C[C@H]1c1ccccc1`, the INHIBITION was 11.6%. For `COc1ccccc1C(=O)N1CCN(C(=O)Cc2ccccn2)CC1`, the INHIBITION was -36.1%. Compound `O=C(c1ccc[nH]1)N1Cc2nccn2CC(Cn2ncccc2=O)C1` (stereo unspecified) has an INHIBITION of -87.3%. `Cn1cc(NC(=O)N2CCCC2c2ccccn2)ccc1=O` (stereo unspecified) was tested, and the INHIBITION was -80.7%. In the case of `COc1cccc(OC)c1C(C(=O)O)N(C)Cc1c(C)n[nH]c1C` (stereo unspecified), the INHIBITION is reported as 53.3%. In the case of `O=C(NCCN1CCOCC1)c1ccc(-c2ccccc2)[nH]c1=O`, the INHIBITION is reported as -14.1%. With `CCc1nsc(N2CCCN(CC(=O)N(C)C3CC3)CC2)n1` the INHIBITION was 39.3%. `CN1CCC(c2cnc(NCc3nccn3C)cn2)CC1` showed an INHIBITION of 33.2%. Compound `NCCc1cccc(CN2CCN(c3cccc(Cl)c3)C(=O)C2)c1` has an INHIBITION of 50.5%. Compound `COc1c(C2CCCN2Cc2cccc(C(N)=O)c2)c(C)nn1C` (stereo unspecified) has an INHIBITION of -11.4%. `CCn1cc(CN2CCC(C3CCN(C)CC3)CC2)cc1C#N` showed an INHIBITION of 66.1%. `CNC(=O)CCc1cc(C)nc(C2CCN(C(=O)CN(C)C)CC2)c1` was tested, and the INHIBITION was 4.9%. Compound `Cc1cc(NC(=O)c2ccc(CN3CC[C@H](O)C3)cc2)ccc1F` has an INHIBITION of 90.3%. `CC(C)CNc1cc(-c2c[nH]nc2C2CCN(C(=O)C3CC3)C2)ccn1` (stereo unspecified) showed an INHIBITION of 86%. For `CC(Cn1cncn1)NC(=O)NCC(C)(C)Cc1ccccc1` (stereo unspecified), the INHIBITION was 39.8%. With `CCCOc1ccc(Cl)cc1CNc1ncnc2oc(C)nc12` the INHIBITION was 45.4%. `O=C(c1ccco1)N1C[C@H]2CCCN(Cc3nccs3)[C@H]2C1` showed an INHIBITION of 1.71%. Work on `CCNc1ncc(CN2C[C@@H](C(=O)O)[C@H](C3CC3)C2)cn1` yielded an INHIBITION of 58.2%. With `CCN(Cc1nc2c(cnn2C)c(=O)[nH]1)Cc1ccccc1Cl` the INHIBITION was -29.8%. `CNc1nc(CNC(=O)Nc2cccc(Cl)c2OC)cs1` gave an INHIBITION of 3.263%. In the case of `CC(C)N(C(=O)CCc1cccc(F)c1)C1CCOCC1`, the INHIBITION is reported as -6.34%. For `Cc1ccc(CN(CCCn2ccnc2)Cc2cnn(C)c2)s1`, the INHIBITION was 24.4%. In the case of `CNC(=O)C(C)(C)N1CCC[C@H]1C(=O)NCCN1CCCC1`, the INHIBITION is reported as -84.9%. Compound `CS(=O)(=O)N1CCOCC2(CN(Cc3ccc(F)cc3)CCO2)C1` (stereo unspecified) has an INHIBITION of 57.4%. `CCc1c(C)nc2cc(-c3nccn3C)nn2c1N1CCCC(CO)C1` (stereo unspecified) gave an INHIBITION of 10.62%. `Cn1nc(Cn2cccn2)c2c1CN(C1CCOCC1)C2` showed an INHIBITION of 44.2%. `CC(=O)Nc1ccc(CC(=O)N2CC(S(=O)(=O)C3CCCCC3)C2)cc1` gave an INHIBITION of 13.1%. `CC(C)CCN1CCc2c(C(=O)N(C)Cc3ccccn3)nn(C)c2C1` was tested, and the INHIBITION was 48.2%. `C[C@H](c1ccc(F)cc1)n1c(C2CCN(C)CC2)n[nH]c1=O` showed an INHIBITION of 76.8%. In the case of `CCn1c(N)nc2cc(C(=O)NCc3cccc(C)c3C)cnc21`, the INHIBITION is reported as -25.7%. With `O=C(c1ccsc1)N1CCOC2(CCN(Cc3cccnc3)CC2)C1` the INHIBITION was -9.67%. Compound `COCCNC(=O)Cn1c(-c2cccc(F)c2)nc(C)c(CCO)c1=O` has an INHIBITION of 7.22%. `CCc1nc(C)ncc1C(=O)N1CC(C)CN(C)c2ccccc21` (stereo unspecified) gave an INHIBITION of 57.8%. Compound `Cc1cccc(CN2C[C@@H]3CN(C(=O)NC(C)C)C[C@@H]3C2=O)n1` has an INHIBITION of -31.9%. Compound `Cc1cc(C2CCCN(CC(=O)N3CCc4ccccc43)C2)n[nH]1` (stereo unspecified) has an INHIBITION of 15.2%. In the case of `c1cc(CN2CCC(c3nnc4n3CCCCC4)CC2)c2c(c1)OCO2`, the INHIBITION is reported as 29.7%. In the case of `Cc1ccc(C(=O)Nc2ccc(N3CCCC3)cn2)cc1F`, the INHIBITION is reported as -6.12%. `CNC(=O)[C@@H]1C[C@@H](N)CN1C1CCN(Cc2ccccn2)CC1` gave an INHIBITION of 27.6%. `COCCCNC(=O)CN(C)C1CCCN(c2cccnn2)C1` (stereo unspecified) showed an INHIBITION of -14.7%. `CC(=O)N1CCC2(CCCN(S(=O)(=O)c3ccc(F)cc3)C2)C1` (stereo unspecified) was tested, and the INHIBITION was -4.82%. Work on `CN(C)C(=O)CS(=O)(=O)Cc1cc(Cl)c2c(c1)OCCCO2` yielded an INHIBITION of 21.8%. `CC(NC(=O)Cc1ccccc1F)C(=O)N1CCS(=O)(=O)CC1` (stereo unspecified) was tested, and the INHIBITION was 49.4%. `CCc1ccccc1OCCN(C)C(=O)CCN1CCCO1` showed an INHIBITION of 42.4%. Work on `COCC[C@]1(O)CCN(Cc2nc(C)c(C)s2)C[C@H]1C` yielded an INHIBITION of -47.4%. `Cc1nonc1CN(C)Cc1cnn(-c2ccc(Cl)cc2)c1` was tested, and the INHIBITION was -8.58%. In the case of `CC(C)Nc1cc(N2CCC(n3cc(C4CC4)nn3)CC2)ncn1`, the INHIBITION is reported as 24.7%. Work on `CCc1nn(C)c2[nH]nc(NC(=O)c3cccnc3NC(C)C)c12` yielded an INHIBITION of 36.3%. In the case of `COCC(=O)N1CC(c2n[nH]cc2C)C1`, the INHIBITION is reported as -41.1%. Work on `CSc1ccc(CN(C)Cc2noc(C(C)(C)C)n2)cc1` yielded an INHIBITION of 56.9%. `CCc1cnccc1C(=O)NC1CCN(C(=O)C2CCCCC2)CC1` gave an INHIBITION of 38.7%. `CCN(CCO)C[C@@H]1CN(c2nc(C)cc(C)n2)C[C@@H]1CO` was tested, and the INHIBITION was 54.6%. With `CC(=O)NCCC(=O)NC(C)c1sc(-c2ccccc2F)nc1C` (stereo unspecified) the INHIBITION was 29.3%. `CCn1nc(C)c(C(=O)NCc2csc(C3CC3)n2)c1C` was tested, and the INHIBITION was 76.3%. For `COCC1CN(Cc2ccsc2)Cc2nn(C)cc21` (stereo unspecified), the INHIBITION was 22.2%. Compound `COCCOc1ncccc1NCc1nc2ccccc2n1C` has an INHIBITION of -16%. `O=C(Nc1ccc(F)cc1)N1CCN(Cc2noc(C3CC3)n2)CC1` was tested, and the INHIBITION was -3.2%. Compound `CN(CCC(=O)N1CCCC(Cc2cccnc2)C1)Cc1cccnc1` (stereo unspecified) has an INHIBITION of 38.2%. `CNC(=O)[C@@H](CC(C)C)N1CCC[C@H]1C(=O)N(C)Cc1ccccc1` was tested, and the INHIBITION was 25.3%. `Cc1nccc(C(=O)N2CCCC(c3cc(C(F)(F)F)[nH]n3)C2)n1` (stereo unspecified) was tested, and the INHIBITION was 40%. Compound `CC(=O)N1C[C@@H](c2ccsc2)[C@@H]2CN(Cc3ccccc3)CC[C@@H]21` has an INHIBITION of 16.9%.
